Molecules are shown by their SMILES. Inconclusive results are not listed. Activity calls are given as the source filed them.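 The calls were made as follows, unless noted: active = efflux inhibition above 0.42, the validation set average plus 4 SD; inconclusive = no clear call, values can overlap the other calls; inactive = the rest.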

Experiment [1] in a line: yeast TOR pathway RPL19A-GFP modulators, primary screen, cell-based, S. cerevisiae, multiplex flow cytometry (AID 1862; in the data active = percent of DMSO control GFP below about 86%;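 also: lower values mimic rapamycin by blocking the RPL19A rise seen in DMSO cells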). The note with it: S. cerevisiae RPL19A-GFP strain, flow cytometry fluorescence, 3 h; at 10 µM; stronger effect = lower value. (A flow cytometer gives signals particle by particle.)
Experiment [2] is described as follows: modulators of MEP2-GFP levels in yeast, primary screen, S. cerevisiae, multiplex flow cytometry (AID 1867;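 active = GFP response, as percent of the DMSO control, above the screen-wide mean plus 3 SD, about 139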;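 also: median GFP channel fluorescence of barcode-gated MEP2-GFP cells measured by flow cytometry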). The conditions noted are these: S. cerevisiae MEP2-GFP strain, 3 h, at 10 µM, stronger effect = higher value, 100% means same as DMSO wells.
Experiment [3] in a line: modulators of CIT2-GFP expression in yeast, primary screen, S. cerevisiae, GFP fusion, multiplex flow cytometry (AID 1870;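 active = percent response above a set limit, the screen-wide mean plus 3 SD, cut at about 130% in these data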;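 also: barcoded CIT2-GFP strain pooled with four other GFP strains with rapamycin as positive control; median GFP fluorescence per well over plate mean of DMSO wells so 100% = DMSO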). The note with it: 3 h, at 10 µM, stronger effect = higher value.
A short description of experiment [4]: modulators of LAP4-GFP expression in yeast, primary screen, S. cerevisiae, multiplex flow cytometry (AID 1873;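 active = GFP signal, as percent of the solvent control, above the screen mean plus 3 SD, about 149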). The conditions noted are these: 3 h, at 10 µM, stronger effect = higher value.
Experiment [5] is described as follows: modulators of AGP1-GFP expression in yeast TOR pathway, primary screen, cell-based, multiplex flow cytometry, S. cerevisiae (AID 1887;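 active = GFP signal above the screen-wide mean plus 3 SD, that is over about 124.5% of the solvent control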;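 also: AGP1-GFP fusion strain of S. cerevisiae within a five-strain barcoded multiplex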). The conditions noted are these: 3 h, at 10 µM, stronger effect = higher value.
Experiment [6] can be described thus: inhibitors of CD8+ T cell-vesicle binding, pilot screen, LFA-1/ICAM-1 modulator project, MLPCN validation set, flow cytometry (AID 2523;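 active = response below a set limit, under 55% cells CD8-positive and vesicle-bound, and CD8 cells' 90th-percentile brightness under 279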;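 as to vesicle binding response: mean PE anti-B7-1 fluorescence of CD8+ cells relative to row control; 100% = QL9-loaded vesicles with DMSO vehicle in the same plate row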). The conditions noted are these: 2C mouse CD8+ T cells, at 7 µM, stronger effect = lower value; double positive events: measured here: CD8+/vesicle+ event percentage.
The target in experiment [7] is Integrin beta-1 (Homo sapiens) + Integrin alpha-4 (Homo sapiens) (UniProt P13612+P05556). In words: inhibition of HUTS-21 binding to VLA-4, pilot screen, VLA-4 allosteric modulator project, U937 cells, HUTS-21 mAb, flow cytometry, validation set (AID 2674;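 active = inhibition above 50%, about 3 SD of the validation set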;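 also: antibody binding induced by the VLA-4 ligand LDV present at three times its Kd; 0% = LDV ligand with antibody and no compound and 100% = antibody without LDV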). The note with it: HUTS-21 LIBS mAb binding, at 6.7 µM, stronger effect = higher value, binding induced by LDV ligand.
A short description of experiment [8]: superoxide lowering in aged yeast cells, pilot screen, validation compound set (AID 2706;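 active = superoxide response below 65% of plate, a cut near 3 SD across the whole screen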;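 also: yeast exposed to compound for one week at 30 degrees C before staining; 100% = mean of all compound wells on the same plate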). The note with it: S. cerevisiae aging, superoxide DHE fluorescence; at 10 µM; stronger effect = lower value.
In experiment [9] the target is Beta-adrenergic receptor kinase 1 (Homo sapiens) (UniProt P25098). The experiment in a line: GRK2 binders displacing RNA aptamer, biochemical, validation, human GRK2, bead flow cytometry (AID 488806;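 active = aptamer binding inhibition above 30%, about 3 SD of noise from non-fluorescent compounds; inactive = inhibition at or below 30%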). The conditions noted are these: bead-bound GRK2, FAM-aptamer displacement, at 10 µM, stronger effect = higher value.
In experiment [10] the target is Beta-2 adrenergic receptor (Homo sapiens) (UniProt P07550). In words: beta2AR agonists driving receptor internalization, pilot screen, cell-based, FAP fluorogen, flow cytometry, validation set (AID 504459;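 active = percent response above 42, roughly 3 SD of non-fluorescent test compounds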;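 also: agonist-driven loss of surface beta2AR via internalization measured by FAP dye flow cytometry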). The conditions noted are these: Am2.2-beta2AR cells, FAP surface receptor flow cytometry; at 10 µM; stronger effect = higher value.
Experiment [11] deals with AP-2 complex subunit beta (Homo sapiens) (UniProt P63010). The experiment in a line: inhibitors of arrestin peptide binding to AP2, pilot screen, biochemical, validation set, GST-AP2 beads, flow cytometry (AID 504541;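 active = inhibition above 54%, about 3 SD of non-fluorescent compounds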;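 also: AP2 carries R879A mutation and is captured from E. coli lysate; bead-bound FITC arrestin peptide fluorescence measuring arrestin peptide binding to AP2; 0% = DMSO wells and 100% = excess unlabeled arrestin peptide control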). The note with it: FITC arrestin peptide, at 10 µM, stronger effect = higher value, AP2 beta2 appendage fragment, R879A mutant.
Experiment [12] in a line: yeast V-ATPase proton transport modulators, S. cerevisiae, pHLuorin, HTS validation (AID 504600; in the data active = response above about 15%;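 also: plate controls were DMSO for no effect and reference compound for full effect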). The note with it: S. cerevisiae pHLuorin cytosolic pH, at 10 µM, stronger effect = higher value.
Experiment [13] concerns anti-desmoglein-3 scFv antibody binding to human DSG3. In words: inhibitors of anti-DSG3 scFv binding to DSG3, pilot screen, biochemical, validation compound set, bead-based, flow cytometry (AID 588368;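 active = binding below the plate cutoff, the plate median minus 3 SD, with a reading above zero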;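 also: signal is the median channel fluorescence of bead-bound GFP antibody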). The conditions noted are these: Protein G beads, DSG3-Fc, scFv-GFP binding, at 10 µM, stronger effect = lower value.
The nature of experiment [14]: inhibitors of fungal efflux pumps CDR1, CDR2, MDR1, pilot screen, validation compound set, multiplex, phenotypic (AID 588506).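 Also: Nile Red retained in cells so higher fluorescence means more efflux inhibition; 0 = negative control wells and 1 = enniatin B 25 µM full block.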 The note with it: S. cerevisiae pump-expressing triplex, Nile Red efflux flow cytometry; at 10 µM; stronger effect = higher value; the pumps come from Candida albicans.
Experiment [15] has as its target ATP-binding cassette sub-family B member 6 (Homo sapiens) (UniProt Q9NP58). The experiment in a line: ABCB6 transporter inhibitors, pilot screen, K562-ABCB6 cells, flow cytometry, validation set (AID 588550;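 active = inhibition above the screen-wide mean plus 3 SD, about 51%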;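 also: 0% = DMSO wells and 100% = benzethonium chloride 70 µM positive control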). The note with it: K562-ABCB6 porphyrin accumulation, 1 h, at 10 µM, stronger effect = higher value.
Experiment [16] in a line: promoters of myeloid differentiation in arrested cells, primary screen, cell-based, GFP/MAC1 double positive, flow cytometry, validation set (AID 588685;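 active = differentiation response of at least 50%, scaled between solvent and reference control, from cells with both markers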;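 also: compound exposure lasts four days before antibody staining and flow analysis; 0% = DMSO wells and 100% = 5 µM fulvestrant positive control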). The conditions noted are these: ER-HoxA9 marrow cells, stronger effect = higher value, normalized: vehicle 0, fulvestrant 100.

Chain of Beta-2 adrenergic receptor (Homo sapiens) (P07550 whole entry, looked up): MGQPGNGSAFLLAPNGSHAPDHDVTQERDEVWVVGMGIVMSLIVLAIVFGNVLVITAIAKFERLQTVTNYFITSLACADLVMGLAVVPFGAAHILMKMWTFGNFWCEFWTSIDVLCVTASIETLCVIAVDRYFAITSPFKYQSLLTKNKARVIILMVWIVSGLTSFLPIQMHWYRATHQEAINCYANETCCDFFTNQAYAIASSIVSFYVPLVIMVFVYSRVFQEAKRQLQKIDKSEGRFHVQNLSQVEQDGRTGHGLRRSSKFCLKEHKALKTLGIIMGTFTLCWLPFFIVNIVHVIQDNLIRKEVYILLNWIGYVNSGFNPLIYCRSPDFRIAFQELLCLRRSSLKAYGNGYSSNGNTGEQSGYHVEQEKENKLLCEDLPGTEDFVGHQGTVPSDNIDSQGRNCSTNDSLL
Chain of AP-2 complex subunit beta (Homo sapiens) (P63010 whole entry, looked up, the tested form may be a part, one chain of several): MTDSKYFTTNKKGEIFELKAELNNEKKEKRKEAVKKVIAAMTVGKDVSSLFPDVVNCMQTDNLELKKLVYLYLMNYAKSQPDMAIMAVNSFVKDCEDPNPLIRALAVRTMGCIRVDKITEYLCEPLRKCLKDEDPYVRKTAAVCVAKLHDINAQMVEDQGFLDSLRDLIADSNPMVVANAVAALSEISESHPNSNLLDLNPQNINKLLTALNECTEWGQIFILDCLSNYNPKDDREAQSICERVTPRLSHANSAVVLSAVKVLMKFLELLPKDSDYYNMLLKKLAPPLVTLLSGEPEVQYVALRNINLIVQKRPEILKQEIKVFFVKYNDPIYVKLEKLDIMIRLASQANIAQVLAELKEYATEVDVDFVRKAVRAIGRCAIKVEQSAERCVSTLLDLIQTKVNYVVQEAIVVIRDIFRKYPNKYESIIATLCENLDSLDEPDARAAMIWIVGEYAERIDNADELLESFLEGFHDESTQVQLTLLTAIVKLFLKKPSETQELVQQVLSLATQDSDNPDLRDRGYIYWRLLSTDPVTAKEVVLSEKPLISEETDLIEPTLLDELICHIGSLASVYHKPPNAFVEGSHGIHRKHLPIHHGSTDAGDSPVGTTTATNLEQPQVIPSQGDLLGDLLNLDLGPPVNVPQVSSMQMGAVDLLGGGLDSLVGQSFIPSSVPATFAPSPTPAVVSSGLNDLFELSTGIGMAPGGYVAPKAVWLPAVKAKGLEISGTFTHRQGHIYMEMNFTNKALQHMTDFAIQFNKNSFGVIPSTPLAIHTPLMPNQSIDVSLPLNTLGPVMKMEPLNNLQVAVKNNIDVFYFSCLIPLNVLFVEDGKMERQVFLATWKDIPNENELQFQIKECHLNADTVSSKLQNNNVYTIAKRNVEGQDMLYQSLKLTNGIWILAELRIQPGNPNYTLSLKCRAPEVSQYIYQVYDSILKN
Chain of Beta-adrenergic receptor kinase 1 (Homo sapiens) (P25098 whole entry, looked up): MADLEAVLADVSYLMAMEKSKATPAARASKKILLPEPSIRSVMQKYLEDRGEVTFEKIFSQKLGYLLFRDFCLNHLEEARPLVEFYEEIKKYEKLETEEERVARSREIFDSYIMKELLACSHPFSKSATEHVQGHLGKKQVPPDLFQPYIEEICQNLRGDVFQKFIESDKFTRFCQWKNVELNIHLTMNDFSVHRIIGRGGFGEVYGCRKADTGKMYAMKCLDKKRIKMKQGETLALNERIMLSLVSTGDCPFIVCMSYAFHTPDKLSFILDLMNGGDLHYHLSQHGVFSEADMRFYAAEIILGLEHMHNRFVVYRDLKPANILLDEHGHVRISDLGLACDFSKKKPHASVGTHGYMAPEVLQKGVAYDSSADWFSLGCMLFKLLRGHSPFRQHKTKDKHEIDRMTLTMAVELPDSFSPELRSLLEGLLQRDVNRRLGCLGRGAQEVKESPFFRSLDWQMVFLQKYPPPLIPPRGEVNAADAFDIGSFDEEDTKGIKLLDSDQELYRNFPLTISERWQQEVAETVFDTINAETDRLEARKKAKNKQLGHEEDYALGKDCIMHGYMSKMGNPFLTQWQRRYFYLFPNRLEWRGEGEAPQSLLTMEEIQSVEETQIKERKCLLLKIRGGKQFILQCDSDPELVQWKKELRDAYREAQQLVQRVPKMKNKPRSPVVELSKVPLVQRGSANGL
Chain of ATP-binding cassette sub-family B member 6 (Homo sapiens) (Q9NP58 whole entry, looked up): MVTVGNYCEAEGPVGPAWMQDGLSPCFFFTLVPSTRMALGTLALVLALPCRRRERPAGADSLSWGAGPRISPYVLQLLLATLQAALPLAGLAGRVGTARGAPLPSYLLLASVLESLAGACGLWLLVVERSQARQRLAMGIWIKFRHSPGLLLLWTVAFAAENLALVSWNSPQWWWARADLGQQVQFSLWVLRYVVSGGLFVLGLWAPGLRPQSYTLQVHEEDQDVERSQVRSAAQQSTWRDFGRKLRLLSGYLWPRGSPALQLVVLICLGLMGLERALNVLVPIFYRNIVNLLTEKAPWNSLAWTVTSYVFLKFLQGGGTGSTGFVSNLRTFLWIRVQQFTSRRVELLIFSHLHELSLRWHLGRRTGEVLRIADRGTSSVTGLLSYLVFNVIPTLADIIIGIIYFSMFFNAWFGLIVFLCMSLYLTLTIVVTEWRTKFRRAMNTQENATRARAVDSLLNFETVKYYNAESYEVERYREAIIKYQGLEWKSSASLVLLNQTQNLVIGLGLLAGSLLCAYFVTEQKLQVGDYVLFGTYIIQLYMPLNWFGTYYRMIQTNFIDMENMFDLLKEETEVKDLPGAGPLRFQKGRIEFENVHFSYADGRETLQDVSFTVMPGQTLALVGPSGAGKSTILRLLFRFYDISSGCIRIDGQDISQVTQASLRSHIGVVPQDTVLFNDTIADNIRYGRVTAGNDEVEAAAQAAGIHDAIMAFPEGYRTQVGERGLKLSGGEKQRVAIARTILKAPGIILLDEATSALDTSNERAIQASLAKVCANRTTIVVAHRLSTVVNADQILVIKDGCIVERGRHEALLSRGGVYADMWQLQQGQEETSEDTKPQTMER
Chain of Integrin beta-1 (Homo sapiens) + Integrin alpha-4 (Homo sapiens) (P05556 whole entry, looked up): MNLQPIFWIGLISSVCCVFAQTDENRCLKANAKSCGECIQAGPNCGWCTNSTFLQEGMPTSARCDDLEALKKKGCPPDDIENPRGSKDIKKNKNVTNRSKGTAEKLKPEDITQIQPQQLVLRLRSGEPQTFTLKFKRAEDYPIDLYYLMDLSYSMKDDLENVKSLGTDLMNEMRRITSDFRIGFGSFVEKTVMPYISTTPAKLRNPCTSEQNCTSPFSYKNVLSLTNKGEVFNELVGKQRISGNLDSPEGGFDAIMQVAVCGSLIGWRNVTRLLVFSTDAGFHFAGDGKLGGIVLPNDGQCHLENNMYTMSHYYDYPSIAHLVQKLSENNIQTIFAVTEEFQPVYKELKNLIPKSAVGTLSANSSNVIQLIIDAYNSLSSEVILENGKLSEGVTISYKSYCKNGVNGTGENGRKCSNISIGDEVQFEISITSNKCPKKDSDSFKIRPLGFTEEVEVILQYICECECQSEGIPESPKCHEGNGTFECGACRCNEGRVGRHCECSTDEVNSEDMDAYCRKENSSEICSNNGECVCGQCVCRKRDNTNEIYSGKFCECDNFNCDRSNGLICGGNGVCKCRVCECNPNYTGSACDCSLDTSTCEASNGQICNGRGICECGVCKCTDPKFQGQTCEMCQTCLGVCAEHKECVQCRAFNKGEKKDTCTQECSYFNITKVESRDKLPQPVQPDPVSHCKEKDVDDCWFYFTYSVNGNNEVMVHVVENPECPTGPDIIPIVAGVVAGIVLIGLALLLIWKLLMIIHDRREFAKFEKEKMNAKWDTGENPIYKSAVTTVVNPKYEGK
Chain of Integrin beta-1 (Homo sapiens) + Integrin alpha-4 (Homo sapiens) (P13612 whole entry, looked up): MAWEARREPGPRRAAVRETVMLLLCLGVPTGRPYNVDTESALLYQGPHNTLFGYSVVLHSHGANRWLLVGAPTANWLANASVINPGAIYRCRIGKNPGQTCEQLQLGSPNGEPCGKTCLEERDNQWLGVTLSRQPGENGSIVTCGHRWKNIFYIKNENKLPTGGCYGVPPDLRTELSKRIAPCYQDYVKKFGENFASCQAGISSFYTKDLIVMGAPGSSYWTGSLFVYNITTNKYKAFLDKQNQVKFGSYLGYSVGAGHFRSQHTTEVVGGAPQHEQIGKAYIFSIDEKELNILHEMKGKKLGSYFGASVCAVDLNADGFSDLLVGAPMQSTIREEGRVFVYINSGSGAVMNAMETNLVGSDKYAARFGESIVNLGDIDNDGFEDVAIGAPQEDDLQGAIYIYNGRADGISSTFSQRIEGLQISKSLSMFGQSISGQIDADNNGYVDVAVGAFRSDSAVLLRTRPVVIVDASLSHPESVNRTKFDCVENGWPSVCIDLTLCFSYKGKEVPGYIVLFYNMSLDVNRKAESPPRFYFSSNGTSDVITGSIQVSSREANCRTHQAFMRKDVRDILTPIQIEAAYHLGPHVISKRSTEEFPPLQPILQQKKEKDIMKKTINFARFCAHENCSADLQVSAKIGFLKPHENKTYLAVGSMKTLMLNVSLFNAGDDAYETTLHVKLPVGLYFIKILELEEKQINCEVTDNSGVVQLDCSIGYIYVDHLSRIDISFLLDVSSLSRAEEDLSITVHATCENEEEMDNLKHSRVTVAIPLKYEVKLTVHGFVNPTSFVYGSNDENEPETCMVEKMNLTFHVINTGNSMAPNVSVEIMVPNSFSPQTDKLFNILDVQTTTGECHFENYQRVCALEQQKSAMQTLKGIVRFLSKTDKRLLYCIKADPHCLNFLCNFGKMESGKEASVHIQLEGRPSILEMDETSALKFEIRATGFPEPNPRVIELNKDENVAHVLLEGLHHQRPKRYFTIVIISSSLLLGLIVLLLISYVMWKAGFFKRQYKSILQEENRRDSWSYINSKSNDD

`Cc1ccsc1C1NC(=O)c2ccccc2N1` (stereo not drawn): the percent of DMSO control GFP in [1] was 103% (inactive). The values for the GFP response vs DMSO in experiment [2] and in [4] were 95.2% (inactive) and 93.1% (inactive), respectively. In [3], the percent response of DMSO control was 94.8% (inactive). Also, in experiment [5], the GFP response, % of DMSO was 93.8% (inactive). Besides, in experiment [6], the double positive events worked out at 59.5%. In experiment [6], the vesicle binding response was 266% (inactive). Besides, the inhibition – broadly, the relative decrease from the control value, in per cent – is 0.94% (inactive) in experiment [7], -5.8% (inactive) in experiment [11] and 6% (inactive) in [15]. Further, in experiment [8], the superoxide response (% of plate) was 102% (inactive). In addition, the aptamer binding inhibition in experiment [9] is 1% (inactive). Also, the figures for the response in experiment [10] and in [12] were -6.32% (inactive) and -1.97% (inactive), respectively. Further, the binding (% of control) in [13] was 97.6% (inactive). In addition, in [14], the efflux inhibition (fraction of control) is -0.28 (inactive). In addition, the differentiation response in experiment [16] was -15.2% (inactive).
As to `O=C(O)CCCNc1ccc(S(=O)(=O)Nc2ccccc2C(=O)O)cc1C(=O)O`, the percent of DMSO control GFP in experiment [1] is 105% (inactive). Also, the GFP response vs DMSO in experiment [2] is 94.1% (inactive); in experiment [4], 83.5% (inactive). Further, the percent response of DMSO control in [3] is 116% (inactive). Also, in experiment [5], the GFP response, % of DMSO was 97% (inactive). The same molecule displayed a double positive events in experiment [6] of 64.9%. For the same molecule, the vesicle binding response in experiment [6] was 187% (inactive). Besides, the inhibition in [7] is 12% (inactive); in experiment [11], -4.62% (inactive); in experiment [15], 17% (inactive). For the same molecule, the superoxide response (% of plate) in experiment [8] is 101% (inactive). Also, in [9], the aptamer binding inhibition was 5% (inactive). Further, the response in [10] is -8.58% (inactive); in [12], -5.39% (inactive). The binding (% of control) in experiment [13] was 102% (inactive). Also, the efflux inhibition (fraction of control) in experiment [14] was -0.14 (inactive). Also, in experiment [16], the differentiation response was 4.15% (inactive).
With `CCn1c(N2CCN(CC(=O)c3c(C)n(C)c4ccc(OC)cc34)CC2)nc2c1c(=O)[nH]c(=O)n2C`, the percent of DMSO control GFP in experiment [1] was 101% (inactive). Besides, the results for the GFP response vs DMSO in [2] and in experiment [4] were 104% (inactive) and 91.4% (inactive), respectively. For the same molecule, in experiment [3], the percent response of DMSO control is 97.8% (inactive). Moreover, the GFP response, % of DMSO in [5] was 99.9% (inactive). Further, the double positive events in [6] was found to be 60%. Further, the vesicle binding response in experiment [6] was 206% (inactive). Moreover, the inhibition in experiment [7] is -18.1% (inactive); in [11], 12.1% (inactive); in experiment [15] it was 23% (inactive). Moreover, the superoxide response (% of plate) in [8] was 100% (inactive). In addition, in [9], the aptamer binding inhibition was 1% (inactive). The response was -1.41% (inactive) in experiment [10] and -2.91% (inactive) in [12]. Also, the binding (% of control) in [13] was 101% (inactive). Further, the efflux inhibition (fraction of control) in experiment [14] was -0.26 (inactive). For the same molecule, the differentiation response in [16] was -2.69% (inactive).
For the molecule `O=c1c(C(c2ccccc2)c2c(O)sc3ccccc3c2=O)c(O)sc2ccccc12`, the percent of DMSO control GFP in experiment [1] was 93.8% (inactive). For the same molecule, the GFP response vs DMSO was 97.6% (inactive) in [2] and 112% (inactive) in [4]. Besides, the percent response of DMSO control in [3] was 91.8% (inactive). The GFP response, % of DMSO in experiment [5] was 113% (inactive). In [6], this molecule yielded a double positive events of 71.3%. Moreover, in experiment [6], the vesicle binding response is 187% (inactive). In addition, the figures for the inhibition in experiment [7], in experiment [11] and in experiment [15] were 15.9% (inactive), -1.26% (inactive) and -30% (inactive), respectively. Moreover, in experiment [8], the superoxide response (% of plate) was 90.1% (inactive). Moreover, in experiment [9], the aptamer binding inhibition was 1% (inactive). In addition, the response in experiment [10] was -1.18% (inactive); in [12] it was 0.43% (inactive). For the same molecule, the binding (% of control) in experiment [13] was 107% (inactive). Moreover, the efflux inhibition (fraction of control) in experiment [14] was -0.13 (inactive). In experiment [16], the differentiation response was 37.4% (inactive).
